Rows were chosen to be rich in hits. Some 19% of all compounds tested hit in one or more screens of this group.
DT40 TDP1 CPT: growth inhibition of DT40 Tdp1-/-;hTDP1 cells with camptothecin (screen for TDP1 inhibitors) | chicken DT40 Tdp1-/-;hTDP1 cells + 20 nM CPT, ATP luminescence, 48 h | Potency, µM (series often up to 46.2 µM), without a hit: top-dose activity change, negative = growth inhibition, actives largely listed as inhibitors | actives 12% (n = 420,000) | AID 686979; further: potency means the concentration at half of the fitted maximal effect; nearly all actives have a fitted effect of over 55% in size
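Chicken DT40 Tdp1-/- cells complemented with human TDP1, 400 cells/well, exposed to compounds plus 20 nM camptothecin for at least 48 h at 37 C; viability read as ATP content by CellTiter-Glo luminescence.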
HT1080NT lethal: kills 2HG-producing HT-1080-NT fibrosarcoma cells | HT-1080-NT fibrosarcoma viability, CellTiter-Glo ATP luminescence, 48 h | Potency, µM (top dose mostly 46.1 µM), inactives show at the top dose activity, negative = less viability, most hits filed as cytotoxic | actives 1.6% (n = 360,000) | AID 686970;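 further: NT is the 2HG producing partner of a matched IDH1 knockdown line; potency means the concentration at half of the fitted maximal effect; 0% = DMSO-treated cells and -100% = media-only wells without cells; nearly all actives have a fitted effect of over 55% in size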
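HT-1080-NT fibrosarcoma cells (2HG-overproducing), 750 cells/well in RPMI with 5% FBS, dosed after 2 h and incubated 48 h at 37C. CellTiter-Glo luminescence normalized to DMSO and no-cell wells; concentration-response curves fitted and classed.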
HT1080 IDH1KD tx: kills HT-1080 cells with IDH1 knockdown; HT-1080 IDH1 knockdown viability, ATP luminescence, 48 h; Potency, µM (series often up to 46.1 µM), inactives show top-dose activity, negative = toxicity, hits mostly cytotoxic; actives 2% (n = 360,000);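 further: potency means the concentration at half of the fitted maximal effect; 0% = DMSO wells and -100% = cell-free medium wells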
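HT-1080-IDH1KD cells (IDH1 knocked down), 750/well in RPMI with 5% FBS, treated with compound 48 h at 37 degrees C. Viability by CellTiter-Glo luminescence, normalised to DMSO and no-cell wells; concentration-response curves classed.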
IL-1B inflam inh: inhibitors of inflammasome signaling (IL-1 beta secretion). activity change, % at 57.5 µM. actives 4.7% (n = 360,000). THP-1 LPS/ATP IL-1B secretion, AlphaLISA, 16 h; stronger effect = lower value; in the data active means activity change below about -50%; inconclusive means mostly about -30% to -49%
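THP-1 cells pretreated 1 hr with compounds (up to 57.5 uM final), then stimulated with LPS (250 ng/mL final) plus ATP (1.25 mM final); secreted IL-1B measured by AlphaLISA after 16 hr, decreased signal indicating inhibition.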
DT40 TDP1 no CPT: qHTS for Inhibitors of human tyrosyl-DNA phosphodiesterase 1 (TDP1): qHTS in cells in absence of CPT; actives 15% (n = 420,000); Potency, µM (doses to about 46.2 µM), inactives show at the highest dose activity change, negative = growth inhibition, actives largely listed as inhibitors; DT40 Tdp1-/- hTDP1 cells, no CPT, ATP luminescence, 48 h; AID 686978, 2013; further: potency means the concentration at half of the fitted maximal effect; nearly all actives have a fitted effect of over 55% in size
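DT40 Tdp1-/-;hTDP1 cells, no CPT (DMSO vehicle only), 400 cells/well; compounds pin-transferred; ≥48 hr, 37 °C; CellTiter-Glo 30 min RT dark, luminescence read.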
Starred values were filed as active, the others as inactive; u = inconclusive; x = not tested or not shown; [ ] = another dose, or the depositor's remark. Unless noted, the call rests on the fitted dose curve; in most records, active means well fitted curve in the direction sought with a large enough effect; inconclusive means small, poorly fitted or top-dose-only effect, or another doubt; inactive means no such curve, though single readings can be large; an effect the other way counts as inactive or inconclusive. Unless noted, on the % scale 0 is the no-effect control and ±100 the full control effect.

SMILES	DT40 TDP1 CPT	HT1080NT lethal	HT1080 IDH1KD tx	IL-1B inflam inh	DT40 TDP1 no CPT
Cc1ccc(S(=O)(=O)c2cc3c(=O)n4ccccc4nc3n(CCc3ccccc3)c2=N)cc1	u	8%	6%	6	16µM*
COC(c1ccc(Cl)cc1)(c1ccc(Cl)cc1)C(Oc1nc(C)cc(C)n1)C(=O)O (configuration not stated)	u	-20%	-9%	36	15µM*
CCOc1ccc(CN(C)C(=O)CNC(=O)c2ccc(Br)o2)cc1OC	18%	-11%	u	-7	-21%
Cc1ccc(-c2nnc(SCC(=O)N/N=C/c3ccc(C)s3)n2-c2ccccc2)cc1	u	u	u	-23	18µM*
O=C(Nc1cccc(OC(F)(F)F)c1)C1Cc2c(-c3ccc4c(c3)OCO4)ccnc2O1 (configuration not stated)	16µM*	u	23µM*	-5	21µM*
C=CCN1C(=O)c2ccc(C(=O)OCC(=O)N(CC)c3c(N)n(Cc4ccccc4)c(=O)[nH]c3=O)cc2C1=O	-3%	-2%[9.24 µM]	-2%	-4	25%
O=C(NCCCN1CCOCC1)c1cc(-c2ccc(Br)cc2)nc2ccccc12	u	-15%	-19%	-68*	u
O=C(C[N+]12CCCc3cccc(c31)CCC2)c1ccc2ccc3cccc4ccc1c2c34	6.3µM*	x	x	x	5µM*
COc1ccc(CNS(=O)(=O)c2cc3c(cc2Cl)NC(=O)CO3)cc1	-2%	3%	-1%	-1	5%
CCC1CCCCN1C(=O)c1sc2ncnc(N(CC)CC)c2c1C (configuration not stated)	u	-3%	6%	32	u
CC[C@@]12C(=O)N(c3cccc(Cl)c3)C(=O)N1[C@H](c1ccc(Br)cc1)[C@@H]1C(=O)N(C(C)(C)C)C(=O)[C@@H]12	26µM*	-9%	-12%	-25	16µM*
COc1cccc(CN2CCC(N(CCc3ccccc3)Cc3ccccc3)CC2)c1OC	u	u	u	-62*	29µM*
COc1ccc(S(=O)(=O)N2CCCCCC2)cc1NC(=O)CN1C(=O)NC(C)(c2ccccc2)C1=O (configuration not stated)	u	2%	-2%	-15	u
CN(C)c1nc(N)nc(CSc2nnnn2-c2ccc(Cl)cc2)n1	u	u	23µM*	20	u
C=C(CC[C@]12OC(C(=O)O)C(O)(C(=O)O)C(C(=O)O)(O1)C(OC(=O)/C=C/[C@@H](C)C[C@@H](C)CC)C2O)[C@@H](OC(C)=O)[C@H](C)Cc1ccccc1 (some centres not stated)	8.9µM*	x	x	x	7.9µM*
CC1CCCCN1S(=O)(=O)c1coc(C(N)=O)c1 (configuration not stated)	-1%	11%	4%	5	0%
C=CCC(=O)NC1CC(C)(C)Cc2c1cnn2-c1ccc(C)cc1 (configuration not stated)	-3%	8%	-1%	9	-14%
Fc1ccccc1/C=C1\CCCC2=C1NC(=S)NC2c1ccccc1F (configuration not stated)	u	-19%	u	-5	u
COc1ccccc1CN(C)CC(=O)NC1CCCc2ccccc21 (configuration not stated)	15µM*	-7%	-19%	4	u
O=C1NC(Cc2ccc(O)cc2)c2nc3cc(F)ccc3c(=O)n2-c2cc3ccccc3cc21 (configuration not stated)	u	15µM*	18µM*	u	7.3µM*
S=C(NCCc1ccccc1)Nc1ncccn1	1%	-4%	-8%	-6	-17%
CCCn1c(SCC(=O)c2ccc3c(c2)NC(=O)CO3)nc2ccccc21	10µM*	u	-18%	30	9.2µM*
Cc1ccc(N(CCC#N)C(=O)COC(=O)C2CCN(S(=O)(=O)c3ccc(C)c(C)c3)CC2)cc1	-12%	11%	16%	27	-38%
CCOCCOc1cc(NCc2ccccc2)c2ncn(C(C)C)c2c1	u	-24%	-22%	39	u
O=C(COC(=O)CC12CC3CC(CC(Br)(C3)C1)C2)NC(=O)NCc1ccco1	2%	14%	11%	-1	3%
SMILES	DT40 TDP1 CPT	HT1080NT lethal	HT1080 IDH1KD tx	IL-1B inflam inh	DT40 TDP1 no CPT
CC(=O)N1C2=CCCC3CCCCC23c2ccccc21 (configuration not stated)	21µM*	16%	12%	-10	26µM*
CC(=O)N1N=C(c2ccccc2)CC1c1cn(C)c2ccccc12 (configuration not stated)	u	0%	-8%	u	21µM*
Nc1ccn([C@@H]2O[C@H](CNCc3cc(Br)ccc3OCc3ccccc3)[C@@H](O)[C@H]2O)c(=O)n1	-2%	5%	0%	-30	-5%
Cc1ccc(-c2c(C(=O)N/N=C/c3c[nH]c4ccccc34)nnn2-c2nonc2N)cc1	u	4%	-7%	-25	16µM*
CCC(=O)N1CCC(C)(C(=O)NCc2cccc(OC)c2)C1 (configuration not stated)	-3%	18%	13%	-2	-3%
CCOc1cc(N2CCOCC2)c(OCC)cc1NC(=O)c1ccc(C)cc1	u	-6%	-10%	6	9.2µM*
CCc1cnccc1CCC(=O)Nc1ccccc1C	0%	1%	-1%	22	0%
CCOC(=O)c1c(NC(=O)c2ccc(S(=O)(=O)N3CCC(C)CC3)cc2)sc2c1CCN(C(C)C)C2	23µM*	x	x	x	15µM*
CC[C@]1(C(=O)OC)[C@H]2C(=O)N(C)C(=O)[C@H]2[C@H]2CN=C(SCc3ccc(Cl)cc3)N21	u	-2%	4%	0	u
S=C(NCCc1ccc(Cl)cc1)NC1CCCC1	u	9%	13%	3	u
Cc1cc2c(cc1C)NC(CC(=O)Nc1cccc(Cl)c1)C(=O)N2 (configuration not stated)	16µM*	x	x	x	u
Cc1cc(C)n(C(=O)c2cc([N+](=O)[O-])cc([N+](=O)[O-])c2)n1	-4%	-7%	-2%	-10	u
CCOC(=O)c1cc(-c2ccccc2)sc1NC(=O)C(C)N1C(=O)c2ccccc2C1=O (configuration not stated)	-5%	27%	22%	-53*	-4%
CC1CCc2c(sc3ncn4c(SCC(=O)NCc5ccco5)nnc4c23)C1 (configuration not stated)	u	1%	9%	4	21µM*
CC1CCN(CCCNC(=O)c2ccc3c(=O)n(CCc4ccccc4)c(=O)[nH]c3c2)CC1	u	5%	1%	-1	-16%
Cc1cccc(NC(=O)CNC(=O)CN2C(=O)NC(C)(CCC(C)C)C2=O)c1C (configuration not stated)	u	1%	-3%	-14	-23%
Cn1ccnc1SCC(=O)Nc1cccc(C(F)(F)F)c1	-2%	-7%	17%	-4	0%
CN(Cc1ccccc1)C(=O)C1CCN(S(=O)(=O)c2ccc3c(c2)oc(=O)n3C)CC1	-21%	x	x	x	-11%

Assay outcomes (PubChem BioAssay)
